Source: PubChem BioAssay (NCATS)
Inconclusive results are not listed. Calls of active or inactive are those of the source. Unless noted, calls come from the whole dose curve; as a rule, active = well fitted inhibition curve with a large enough effect; inconclusive = small, poorly fitted or top-dose-only effect; inactive = flat fitted curve, though single readings scatter.

The molecules below were run against Retinoic acid receptor RXR-alpha (Homo sapiens) (UniProt P19793) (assay: qHTS assay for small molecule antagonists of retinoid X receptor alpha signaling (AID 588546; active = well fitted inhibition curve with a large enough effect in the signal ratio, with a control signal flat, not every such curve was filed as active; the % refers to the signal ratio; note: potency is the fitted concentration of half-maximal effect;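 for max response: cells stimulated with 9-cis-retinoic acid as agonist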)). Details: HEK293T RXRa-UAS-bla, beta-lactamase ratio, antagonist mode.
Retinoic acid receptor RXR-alpha (Homo sapiens), sequence (P19793 whole entry, looked up): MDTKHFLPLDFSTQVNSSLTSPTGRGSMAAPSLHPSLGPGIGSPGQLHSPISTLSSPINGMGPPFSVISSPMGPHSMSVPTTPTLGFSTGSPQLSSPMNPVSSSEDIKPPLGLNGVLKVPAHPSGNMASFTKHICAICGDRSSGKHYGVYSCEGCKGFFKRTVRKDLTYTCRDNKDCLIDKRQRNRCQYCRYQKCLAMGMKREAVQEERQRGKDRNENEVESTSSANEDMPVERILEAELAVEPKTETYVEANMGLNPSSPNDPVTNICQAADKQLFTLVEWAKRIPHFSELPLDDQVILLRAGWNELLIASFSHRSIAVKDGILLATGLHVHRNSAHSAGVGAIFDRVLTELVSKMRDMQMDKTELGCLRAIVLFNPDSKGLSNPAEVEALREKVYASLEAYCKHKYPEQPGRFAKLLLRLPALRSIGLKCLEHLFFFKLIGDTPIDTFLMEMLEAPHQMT
Procedure, shortened: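 Beta-lactamase reporter inhibition, read as CCF4 fluorescence ratio (ex 405, em 460/530 nm) after 2 h at RT. HEK293T UAS-bla cells, 2500/well, were stimulated with 9-cis-RA at 500 or 100 nM final alongside test compound for 18 h at 37 C.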
% is set by controls: 0 for no effect and ±100 for the full control effect.

| Compound | max response | Potency |
| --- | --- | --- |
| O=C(O)COc1ccc(Cl)cc1 | -13.3% (inactive) |  |
| CN(c1c(Br)cc(Br)cc1Br)c1c([N+](=O)[O-])cc([N+](=O)[O-])cc1C(F)(F)F |  | 8.91 µM (active) |
| [CH3][Sn]([Cl])([Cl])[Cl] | -14.8% (inactive) |  |

These molecules were tested against Thyroid hormone receptor beta (Homo sapiens) (UniProt P10828) (assay: qHTS assay for small molecule antagonists of thyroid hormone receptor beta signaling (AID 588547; active = well fitted inhibition curve with a large enough effect in the signal ratio, with a control signal flat, not every such curve was filed as active; the % refers to the signal ratio;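 note: cells stimulated with 0.4 nM T3 agonist during compound exposure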)). Details: TR-UAS-bla HEK293, beta-lactamase ratio, antagonist mode, 18 h.
Thyroid hormone receptor beta (Homo sapiens), sequence (P10828 whole entry, looked up): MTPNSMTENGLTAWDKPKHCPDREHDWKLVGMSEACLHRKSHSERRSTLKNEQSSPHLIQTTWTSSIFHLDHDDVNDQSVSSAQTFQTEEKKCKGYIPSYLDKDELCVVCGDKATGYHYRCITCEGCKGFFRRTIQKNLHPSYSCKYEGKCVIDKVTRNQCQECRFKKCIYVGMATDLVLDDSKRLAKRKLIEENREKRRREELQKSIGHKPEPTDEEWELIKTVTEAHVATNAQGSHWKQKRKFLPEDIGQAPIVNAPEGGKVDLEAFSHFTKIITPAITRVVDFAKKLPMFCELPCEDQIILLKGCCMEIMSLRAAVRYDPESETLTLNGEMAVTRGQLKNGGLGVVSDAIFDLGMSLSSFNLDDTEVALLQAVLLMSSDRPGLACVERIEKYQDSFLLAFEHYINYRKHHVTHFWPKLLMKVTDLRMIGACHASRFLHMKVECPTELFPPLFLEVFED
Procedure, shortened: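 Inhibition of T3-driven (0.4nM final) beta-lactamase reporter activity was measured over 0.59 nM to 92 uM compound after 18 h at 37 C. The cells were GripTite HEK293 TR-UAS-bla in charcoal/dextran-stripped serum, with CCF4 ratio read-out and IC50 from Hill fits.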

| Compound | activity change % (negative = inhibition) |
| --- | --- |
| O=C(O)COc1ccc(Cl)cc1 | -4.24% (inactive) |
| CCCCC(CC)COC(=O)CCCCC(=O)OCC(CC)CCCC (stereo unspecified) | 4.91% (inactive) |
| CCC(CC)Nc1c([N+](=O)[O-])cc(C)c(C)c1[N+](=O)[O-] | -5.09% (inactive) |
| C1=Cc2cccc3cccc1c23 | 1.99% (inactive) |
| CCOP(=O)(OCC)Oc1ccc([N+](=O)[O-])cc1 | -16.8% (inactive) |

Each molecule was assayed against Voltage-gated inwardly rectifying potassium channel KCNH2 (Homo sapiens) (UniProt Q12809) (assay: qHTS Assay for Small Molecule Inhibitors of the Human hERG Channel Activity (AID 588834;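 note: top concentration of the series differs between compounds; lower thallium flux fluorescence means stronger hERG block; nearly all actives have a fitted effect of over 50% in size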)). Details: U2OS BacMam hERG, FluxOR thallium flux fluorescence; series mostly up to 92.2 µM.
Voltage-gated inwardly rectifying potassium channel KCNH2 (Homo sapiens), sequence (Q12809 whole entry, looked up): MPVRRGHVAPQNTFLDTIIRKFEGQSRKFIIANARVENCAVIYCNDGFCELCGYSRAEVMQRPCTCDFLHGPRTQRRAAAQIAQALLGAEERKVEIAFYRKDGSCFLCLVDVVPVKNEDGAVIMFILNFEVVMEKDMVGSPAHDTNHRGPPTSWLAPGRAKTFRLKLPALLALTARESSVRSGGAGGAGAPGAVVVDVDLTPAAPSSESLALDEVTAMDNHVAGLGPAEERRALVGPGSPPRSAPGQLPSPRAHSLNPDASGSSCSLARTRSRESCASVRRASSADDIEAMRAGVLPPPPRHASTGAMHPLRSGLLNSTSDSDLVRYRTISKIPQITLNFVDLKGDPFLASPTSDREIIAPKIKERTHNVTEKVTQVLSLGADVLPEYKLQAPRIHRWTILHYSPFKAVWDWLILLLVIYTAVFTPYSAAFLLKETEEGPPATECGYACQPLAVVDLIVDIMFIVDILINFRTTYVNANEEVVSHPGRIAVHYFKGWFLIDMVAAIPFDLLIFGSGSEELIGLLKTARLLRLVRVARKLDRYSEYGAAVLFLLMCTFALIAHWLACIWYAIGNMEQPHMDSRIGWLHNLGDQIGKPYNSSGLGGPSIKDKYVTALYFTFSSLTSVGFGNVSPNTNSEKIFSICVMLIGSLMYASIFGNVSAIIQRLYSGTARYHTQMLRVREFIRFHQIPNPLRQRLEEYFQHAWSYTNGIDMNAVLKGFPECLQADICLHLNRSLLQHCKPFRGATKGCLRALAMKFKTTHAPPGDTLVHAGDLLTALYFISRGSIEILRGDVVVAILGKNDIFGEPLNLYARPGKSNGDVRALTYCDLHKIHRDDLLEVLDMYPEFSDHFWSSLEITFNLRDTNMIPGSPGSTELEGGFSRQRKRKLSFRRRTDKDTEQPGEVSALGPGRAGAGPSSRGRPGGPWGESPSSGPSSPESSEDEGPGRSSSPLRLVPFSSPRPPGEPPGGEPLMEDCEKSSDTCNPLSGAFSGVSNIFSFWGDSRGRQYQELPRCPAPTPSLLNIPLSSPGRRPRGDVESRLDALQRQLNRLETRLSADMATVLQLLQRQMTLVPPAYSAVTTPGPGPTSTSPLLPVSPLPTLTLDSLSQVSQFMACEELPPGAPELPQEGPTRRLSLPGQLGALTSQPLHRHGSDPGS
Procedure, shortened: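 Thallium serves as surrogate for K+ influx through BacMam-delivered hERG in U2OS cells. Compounds are added for about 10 minutes after dye loading; stimulation buffer then starts flux, monitored kinetically on FDSS.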

| Compound | Potency |
| --- | --- |
| CN(C)CCCCCCN(C)C | inactive |
| c1ccccc1 | inactive |
| Cc1ccc2ccc3cccc4ccc1c2c34 | inactive |
